Experimental data as given in PubChem BioAssay (NCI).
The panel holds about 79,000 compounds, 15% with a hit somewhere; the sample as a whole holds those more often. Values without a mark were called inactive. The source made the active and inactive calls. No stated cut-off is given here; in the data, active means growth inhibition above about 70%; inactive means the rest.

Test: NCI Yeast Anticancer Drug Screen. Data for the sgs1 mgt1 strain (AID 161);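 further: 0% = growth of cultures given vehicle only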
Settings: S. cerevisiae sgs1 mgt1 strain, at 50.0 µM (retest, dose inferred, filed as 5.0), active compounds read high
How it was run: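 Percent growth inhibition was derived by comparing compound-exposed mutant yeast with vehicle-exposed cultures. The strain carries alterations in DNA damage repair.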

Row | Structure (SMILES) | growth inhibition
1 | CCN(CC)CCNc1ccc2nnn3c4ccc([N+](=O)[O-])cc4c(=O)c1c23 | 15%
2 | CCCCCCN(CCCCCC)CCC(=O)c1ccc2cc(Br)c3ccccc3c2c1 | 94% (active)
3 | COC(=O)/C=C1/Nc2ccc(Cl)cc2C(=O)NC1=O | 54%
4 | CN(C)COC(=S)SCN(C)C | 99% (active)
5 | Clc1ccc(-c2noc(CN3CCCCC3)n2)cc1 | 62%
6 | CCCCCCCCCCCCCC(=O)OCC(O)CO (centres undefined) | 11%
7 | CCC[CH2][Sn]([CH2]CCC)([O]C(=O)c1cccc(F)c1)[O]C(=O)c1cccc(F)c1 | -1%
8 | CCCCCCCCCCCCCCCCC1CCc2ccccc21 (centres undefined) | 13%
9 | CCOC(=O)NCCCc1ccc2oc3ccccc3c2c1 | 97% (active)

Same assay, conditions: S. cerevisiae sgs1 mgt1 strain, at 50.0 µM, active compounds read high

Row | Structure (SMILES) | growth inhibition
10 | O=C(/C=C/c1cccc(Cl)c1)c1ccccc1 | 98% (active)
11 | COc1cccc(N2C(=O)C3CC(CC(C)(C)C)c4c([nH]c5ccccc45)C3C2=O)c1 (centres undefined) | 35.9%
12 | O=C1c2ccccc2NC(=O)C2C1C(c1ccccc1)CC2(O)c1ccccc1 (centres undefined) | 72% (active)
13 | CCOC(=O)C1SC(=Nc2ccc(Cl)cc2)N=C1C (centres undefined) | 89.8% (active)
14 | COC(=O)c1nc(=S)[nH]c(C(=O)OC)c1C(=O)c1ccccn1 | 84.5% (active)
15 | Cn1c2c(c3ccccc31)CCN1C[C@@H]3CCCC[C@H]3C[C@@H]21 | 74.4% (active)
16 | CCCCCCCCCCCC1=NCCN1CCNCCCC | 44.2%
17 | CN=C(N)N/N=C(\C)c1ccc2c(c1)Cc1cc(/C(C)=N/NC(N)=NC)ccc1-2 | 83.2% (active)
18 | O=C(Nc1ccccc1)OCCc1ccc(Br)cc1 | 14.4%
19 | CN(C)CC/C(=N\Nc1ccc(Cl)cc1)c1ccccc1 | 99% (active)
20 | O=C1Nc2ccccc2/C1=N\N=c1/scc(-c2ccccc2)n1-c1ccccc1 | 62.1%
21 | CC(C)(C)C(=O)CC(=O)C(F)(F)C(F)(F)C(F)(F)F.CC(C)(C)C(=O)CC(=O)C(F)(F)C(F)(F)C(F)(F)F.CC(C)(C)C(=O)CC(=O)C(F)(F)C(F)(F)C(F)(F)F.[Fe] | 74.9% (active)
22 | COc1cc(N=Nc2cccc(S(N)(=O)=O)c2)c2ccccc2c1N | 97.4% (active)
23 | O=C(/C=C/C(=O)OCCCl)OCCCl | 92.5% (active)
24 | CCc1ccccc1NC(=O)C1=C(C)NC(C)=C(C(=O)Nc2c(CC)cccc2CC)C1c1ccc2c(c1)OCO2 (centres undefined) | 89.3% (active)
25 | Oc1c(Cl)cc(Cl)c2cccnc12 | 97.7% (active)
26 | COc1ccc2c(c1)[n+]([O-])c(-c1ccccc1)c(N)[n+]2[O-] | 99.2% (active)
27 | O=c1cccccc1[O-].O=c1cccccc1[O-].O=c1cccccc1[O-].[Sm+3] | 90.5% (active)
28 | CCCCCCCCCCCCCCCCNc1ccn(C2CC(OP(=O)(O)OCC3OC(n4cc(CC)c(=O)[nH]c4=O)CC3O)C(CO)O2)c(=O)n1 (centres undefined) | 58%
29 | Nc1ccccc1OCC(O)CN1CCN(Cc2ccccc2)CC1 (centres undefined) | 75.6% (active)

Row | Structure (SMILES) | growth inhibition
30 | O=S(=O)(O)c1ccc(O)c2cc(Nc3ccccc3)ccc12 | 26.2%
31 | CCOC(=O)/C(=C\c1ccc(-c2ccccc2)cc1)C(C)=O | 81.2% (active)
32 | O=C(C(Oc1ccc(Cl)cc1)Oc1ccc(Cl)cc1)N(O)c1ccccc1OCc1ccccc1 | 69.5%
33 | CN(C)CC1CCC/C(=C\c2ccc(Cl)cc2)C1=O (centres undefined) | 92.5% (active)
34 | COc1ccc(/C=N/Nc2ccccc2)cc1 | 98.9% (active)
35 | O=C1c2ccccc2-c2ccccc2C(=O)C1(Br)Br | 88.3% (active)
36 | CC(=O)Nc1ccc(C(=O)n2[nH]c(C)c(/C=C3\C(=O)C=Cc4ccccc43)c2=O)cc1 | 99.4% (active)
37 | CC1OC2CC(=O)OC2C2=C1C(=O)c1c(O)cccc1C2=O (centres undefined) | 92.6% (active)
38 | CCOC(=O)C(CCSC)C(=O)OCC | -0.15%
39 | C[CH2][Sn]([CH2]C)([O]C(=O)c1cccc(OC)c1)[O][Sn]([CH2]C)([CH2]C)[O]C(=O)c1cccc(OC)c1 | 37.5%
40 | O=C(Nc1ccccc1)Oc1c(Cl)c(Cl)c(Cl)c(Cl)c1Cl | 55.7%
41 | CCN(CC)CCNc1ccc2nnn3c4ccc([N+](=O)[O-])cc4c(=O)c1c23 | 66%
42 | CCCCCCN(CCCCCC)CCC(=O)c1ccc2cc(Br)c3ccccc3c2c1 | 97.9% (active)
43 | COC(=O)/C=C1/Nc2ccc(Cl)cc2C(=O)NC1=O | 58.9%
44 | CN(C)COC(=S)SCN(C)C | 60.2%
45 | Clc1ccc(-c2noc(CN3CCCCC3)n2)cc1 | 49.6%
46 | CCCCCCCCCCCCCC(=O)OCC(O)CO (centres undefined) | -0.5%
47 | CCC[CH2][Sn]([CH2]CCC)([O]C(=O)c1cccc(F)c1)[O]C(=O)c1cccc(F)c1 | 73.2% (active)
48 | CCCCCCCCCCCCCCCCC1CCc2ccccc21 (centres undefined) | 79.4% (active)
49 | CCOC(=O)NCCCc1ccc2oc3ccccc3c2c1 | 90.8% (active)
